Assay outcomes deposited in PubChem BioAssay by National Center for Advancing Translational Sciences (NCATS).
A selection: hits, their analogues and other compounds. The true share with any hit is near 11%.
HPGD inh – blocks human HPGD enzyme activity; Potency, µM, inactives show top-dose activity change, negative = inhibition, actives largely listed as inhibitors; AID 894; actives 4.3% (n = 150,000); purified HPGD, NADH fluorescence kinetic, PGE2 substrate; also: potency is read from the fitted curve at half-maximal effect
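NADH formation kinetics: reaction with 30 uM PGE2 and 1 mM NAD+ (final), 20 nM enzyme, Tris-HCl pH 8 with Tween 20, after 15 min compound preincubation at room temperature. Fluorescence change, last versus first of five reads.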
PNC assembly inh – perinucleolar compartment assembly inhibition | PC3M PTB-GFP, PNC prevalence imaging, 16 h; hits give low values | activity change (PNC), negative = inhibition, % at 10 µM | actives 3.1% (n = 140,000) | AID 2417;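 active = readout at or below -70, meaning at least 70% loss of cells showing the perinucleolar compartment, a nuclear body marking cancer cells; inconclusive = readout between -30 and a set limit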;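 also: plate controls were DMSO wells for no effect and camptothecin positive control wells for full effect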
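PC3M cells stably expressing PTB-GFP, 750–1000 cells/well, treated 16 h at 37 °C with compound (23 nl of library stock), in duplicate. After paraformaldehyde fixation and Hoechst stain, imaged at 20x; PNC prevalence scored by image analysis.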
JMJD2E inh – inhibitors of human JMJD2E histone demethylase. B2RXH2. JMJD2E catalytic domain, FDH-coupled NADH fluorescence (FDH is formaldehyde dehydrogenase). Potency, µM (highest dose often 57.1 µM), without a hit: at the top dose activity change, negative = inhibition, hits mostly inhibitors. actives 1.6% (n = 230,000). AID 2147;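 also: potency is read from the fitted curve at half-maximal effect; 0% = wells with enzyme and -100% = buffer wells without enzyme; nearly all actives have a fitted effect of over 50% in size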
ALDH1A1 inh – ALDH1A1 (human) enzyme inhibition | P00352 | Purified ALDH1A1, NADH fluorescence, propionaldehyde substrate | Potency, µM (top dose mostly 75.3 µM), for the others: at the highest dose activity, negative = inhibition, usual class: inhibitors | actives 7.3% (n = 220,000) | AID 1030;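 also: potency is read from the fitted curve at half-maximal effect; plate controls were no enzyme wells and a reference inhibitor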
Target sequence (P00352 whole entry, looked up): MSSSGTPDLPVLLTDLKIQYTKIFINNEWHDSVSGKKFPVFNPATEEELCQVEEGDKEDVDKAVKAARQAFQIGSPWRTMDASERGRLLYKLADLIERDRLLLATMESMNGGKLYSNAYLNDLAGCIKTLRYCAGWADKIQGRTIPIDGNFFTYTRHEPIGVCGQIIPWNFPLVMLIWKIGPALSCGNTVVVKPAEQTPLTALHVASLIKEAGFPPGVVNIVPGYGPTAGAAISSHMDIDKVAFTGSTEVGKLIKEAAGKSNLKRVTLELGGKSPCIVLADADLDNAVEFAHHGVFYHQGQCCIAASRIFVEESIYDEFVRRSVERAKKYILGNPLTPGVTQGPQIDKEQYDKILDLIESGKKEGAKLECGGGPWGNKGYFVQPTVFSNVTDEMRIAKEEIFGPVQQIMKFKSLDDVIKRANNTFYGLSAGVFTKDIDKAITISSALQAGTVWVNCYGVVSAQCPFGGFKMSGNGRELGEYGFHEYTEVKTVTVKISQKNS
* = called active by the depositor; ? = inconclusive; . = no result shown; ! = repeats disagree; [ ] = remark or other dose. Unless noted, calls follow the shape of the dose curve; as a rule, active = well fitted inhibition curve with a large enough effect (not every such curve was filed as active); inconclusive = small, poorly fitted or top-dose-only effect, or another doubt; inactive = no such curve, though single readings can be large or run the other way. Unless noted, % is scaled to controls: 0 for no effect and ±100 for the full control effect.

SMILES	HPGD inh	PNC assembly inh	JMJD2E inh	ALDH1A1 inh
COc1ccc(Oc2cc(C)nc(Cl)n2)nn1	.	.	-6.2%	8.91µM*
Cc1ccc(OCCCCn2ccnc2)c([N+](=O)[O-])c1	.	.	-29.0%	1.58µM*
CCC[C@@H]1C[C@@]1(CCC)C(NC(=O)c1ccccc1)c1cccc(Cl)c1 (stereo not given in full)	-5.5%	.	-6.5%	3.0%
O=C(Nc1ccc(Cl)c([N+](=O)[O-])c1)ONC1=NCCCCC1	.	.	6.5%	-1.0%
Cc1cccn2c(=O)c(C=Nc3ccc(Cl)cc3)c(NCCO)nc12	?	-100.0*	?	?
CCOC(=O)c1nnn(-c2nonc2N)c1C	-9.6%	-15.9	6.6%	-15.5%
COc1ccc(-n2c(=O)c(-c3cccs3)nc3cnc(Oc4ccccc4)nc32)cc1	-12.1%	.	.	70.4%
COc1ccccc1NS(=O)(=O)c1ccc(Cl)c(NC(=O)C(C)N2C(=O)c3ccccc3C2=O)c1 (stereo not given)	-8.9%	29.1	-4.8%	17.8µM*
COC(=O)CCCOc1ccc(Cl)cc1Cl	-29.7%	.	6.4%	12.5%
O=C(Nc1sc2c(c1C(=O)O)CCC2)c1ccco1	22.4µM*	-24.1	-0.1%	-5.1%
COc1ccc(NC(=O)NNC(=O)c2ccccc2-n2cccc2)cc1OC	.	.	-2.8%	5.9%
NCCNC[C@@H]1COC2(CCCCCCCCCCC2)O1	.	.	-9.7%	.
O=C1c2cc(S(=O)(=O)NCCCO)ccc2-c2ccc(S(=O)(=O)NCCCO)cc21	-2.5%	?	7.6%	42.5%
O=C(NCCCN1CCOCC1)c1ccc2c(=O)n(CCc3ccccc3)c(=O)[nH]c2c1	-7.7%	-94.8*	?	?
Nc1ncnc2c1ncn2[C@@H]1O[C@H](COP(=O)(O)OP(=O)(O)OP(=O)(O)OP(=O)(O)OC[C@@H]2O[C@H](n3cnc4c(N)ncnc43)[C@@H](O)[C@@H]2O)[C@H](O)[C@H]1O	7.9%	.	?	7.9%
Oc1ccccc1C=NC1=NN(c2cccc(C(F)(F)F)c2)CC1	-19.9%	-14.7	-9.5%	22.4µM*
Oc1ccc(-c2nc3ccc4ccccc4c3c3c2CCC3)cc1O	-8.3%	-29.1	25.1µM*	0.1%
CCN(CC)C(=O)N1c2ccccc2C=Cc2ccccc21	-0.2%	-105.1*	6.3%	10.7%
Cc1cc(NC(=O)CSc2ccc3nnc(-c4cccs4)n3n2)no1	-13.3%	-105.7*	-2.9%	0.9%
CC(=O)Oc1ccc(N(C(C)=O)S(=O)(=O)c2cccs2)c2ccccc12	-9.9%	-82.1*	-13.3%	5.01µM*
CCOC(=O)c1sc(N(C)C(C)=O)nc1C	2.3%	24.6	4.3%	-9.7%
COc1ccccc1N(Cc1cc(=O)[nH]c2ccccc12)C(=O)c1ccc([N+](=O)[O-])cc1	.	.	-8.7%	?
COc1ccc(-c2nc(N)ncc2-c2csc(C)n2)c(O)c1OC	.	.	-1.2%	4.3%
O=C(COC(=O)c1cc(-c2ccccn2)nc2ccccc12)Nc1ncc(C(F)(F)F)cc1Cl	.	.	5.9%	.
Cc1cc(O)c(C(C[N+](=O)[O-])c2ccc(Cl)cc2)c(=O)o1 (stereo not given)	-11.2%	13.1	5.9%	?
SMILES	HPGD inh	PNC assembly inh	JMJD2E inh	ALDH1A1 inh
O=C(N/N=C/c1cccc([N+](=O)[O-])c1)C1CC(=O)N(c2ccc(Cl)cc2)C1 (stereo not given)	-12.8%	-16.9	2.1%	-4.7%
COc1ccc(CCNCC(=O)N2C(C)CCCC2C)cc1OC (stereo not given)	.	.	31.6µM*	?
O=C(Nc1ccc(Cl)cc1)N1CCCN(Cc2ccccc2F)C1	12.6µM*	-9.7	84.5%	-6.6%
Cc1ccc(N2NC(=O)/C(=C\c3cc4c(cc3[N+](=O)[O-])OCO4)C2=O)cc1C	3.98µM*	29.9	-3.6%	17.8µM*
CCCCN(CCCC)S(=O)(=O)c1ccc(NC(=O)CN2CCOCC2)cc1	-16.5%	-7.9	4.3%	12.6µM*
C/C(CCc1oc2ccc(Cl)cc2c1-c1ccc(C)o1)=N\O	31.6µM*	?	-29.1%	4.47µM*
C=CCNC(=S)NNC(=O)c1cccc(Br)c1	-4.8%	-13.9	-12.2%	-0.3%
CCN(C(=O)c1ccc(Cl)c([N+](=O)[O-])c1)c1ccccc1	.	.	-2.2%	12.6µM*
S=c1[nH]nc(-c2cccc(Cl)c2)n1/N=C/c1ccc(-c2ccccc2Br)o1	.	.	3.7%	.
Cc1nc(N)sc1N=Nc1ccc(F)cc1	-15.9%	28.2	-8.5%	-4.1%
O=C(C1=C[C@@H]2[C@H]3C(=O)N(c4ccc(Cl)cc4)C(=O)[C@H]3[C@@H](C(=O)c3ccc(Cl)cc3)N2C=C1)c1ccccc1	31.6µM*	17.6	5.8%	14.1µM*
Cc1cc(C)n(-c2nc3c(c(=O)[nH]c(=O)n3C)n2CC(O)COc2ccc(Cl)cc2Cl)n1 (stereo not given)	3.55µM*	61.3	12.6%	3.5%
COc1cccc(OC)c1C(=O)N1CCN(S(=O)(=O)c2ccccc2)CC1	-6.1%	-98.7*	1.6%	-2.4%
CCCCC1=CC2=C(c3ccco3)C(=O)C(C)(OC(=O)c3ccc(OC)cc3)C(=O)C2=CN1Cc1ccco1 (stereo not given)	-14.2%	.	12.6µM*!	?
O=C(COc1ccccc1Cl)N(Cc1ccco1)C1CCS(=O)(=O)C1 (stereo not given)	.	-111.1*	2.6%	23.9%
CCN1CCN(CC(O)COCC2COc3ccccc3O2)CC1 (stereo not given)	.	.	-18.9%	28.2µM*
COc1cc(S(=O)(=O)N(Cc2cccnc2)Cc2ccco2)ccc1-n1cnnn1	-4.0%	39.3	-6.4%	?
CCN(CC)C(=O)Oc1ccnc2cc(Cl)ccc12	.	.	-5.3%	-0.6%
Cc1ccccc1CN(c1ccc(C(=O)NCc2ccccn2)cc1)S(C)(=O)=O	.	.	2.2%	5.7%
Cc1cc(C)nc(SCC(CSc2nc(C)cc(C)n2)C(=O)O)n1	.	.	-16.0%	3.8%
COc1ccc(CNC(=O)c2cccc(N(C)C)c2)cc1	-8.3%	-83.2*	?	?
CC1CC(C)CN(C(=O)Cn2cc(C=O)c3ccccc32)C1 (stereo not given)	.	.	1.2%	?
Cc1cccc(N2C(=O)CC(Sc3nnc(C)s3)C2=O)c1 (stereo not given)	25.1µM*	-7.5	-2.8%	2.82µM*
CCOc1ccc(CCNC(=O)C2CCCN(C(=O)N(C)C)C2)cc1OCC (stereo not given)	-12.1%	-100.0*	2.0%	7.9%
O=C(C1=C[C@@H](C2CC2)C[C@@H](OCCCCO)O1)N1CCOCC1	.	.	-0.4%	31.6µM*
SMILES	HPGD inh	PNC assembly inh	JMJD2E inh	ALDH1A1 inh
O=c1[nH]c(NCc2ccccc2)nc2c1CCCC2	12.6µM*	-23.2	6.9%	-4.2%
C/C(=N/NC(=O)Cc1cccn1C)c1ccccc1	-7.5%	39.0	-0.4%	17.8µM*
CCCCCCCCC(=O)NC(NC(=S)N1CCOCC1)C(Cl)(Cl)Cl (stereo not given)	-20.8%	-100.0*	9.3%	?
C=CCOc1ccc(CN(C)CC(=O)N(CC(C)C)c2c(N)n(CC(C)C)c(=O)[nH]c2=O)cc1	-8.2%	-101.1*	-13.6%	-12.6%
CCC(C)c1ccc(O)c(NC(=S)NC(=O)c2cccnc2)c1 (stereo not given)	.	.	-4.2%	31.6µM*
O=C(N/N=C/c1c(-c2ccccc2)[nH]c2ccccc12)c1cccnc1	.	.	-27.9%	1.4%
COc1ccccc1CC(=O)NCc1ccc2c(c1)OCO2	14.1µM*	-23.2	-28.3%	?
Nc1ccc(C(=O)OCC(=O)N2CCN(C(=O)c3ccco3)CC2)cc1[N+](=O)[O-]	-8.0%	7.3	4.9%	2.6%
CCCOC(=S)NC(=O)c1sc2ccccc2c1Cl	20µM*	?	-6.9%	5.62µM*
C=CCN=C(NC#N)SCc1ccccc1	2.1%	34.2	1.7%	8.1%
Cc1ccccc1NC(=S)NNC(=O)c1csc2c1CCC(C)C2 (stereo not given)	-8.2%	?	6.1%	20µM*
O=C(CSc1nnc(-c2ccc(F)cc2)o1)N1CCN(C(=O)c2ccco2)CC1	-3.3%	-14.0	-0.5%	-11.0%
O=C1CSc2ccc(C(=O)NCC(c3ccco3)N3CCCCC3)cc2N1 (stereo not given)	.	.	-19.6%	?
CC(=O)Oc1ccc(C(=O)Nc2cc(NC(=O)c3ccc(OC(C)=O)cc3)cc(C(=O)NC(C)(C)C)c2)cc1	-17.9%	-19.3	-12.1%	-2.2%
